N370S GC mod = N370S glucocerebrosidase modulation, Gaucher chaperone candidate | Potency, µM (highest dose often 59.4 µM), for the others: top-dose activity change, negative = inhibition, actives largely listed as inhibitors | P04062 | AID 2101 | N370S GC spleen homogenate, 4MU-glucoside fluorescence | 0.092% of 330,000 active;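 further: potency means the concentration at half of the fitted maximal effect; 0% = full enzyme activity and -100% = no enzyme basal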
BRCA1 expr up = increases BRCA1 expression. MCF7-BRCA1-FFLuc reporter, luminescence, 48 h; response scale: scaled: vehicle 0%, 10 µM genistein 100%. Potency, µM (highest dose often 46.1 µM), for the others: at the top dose activation, most hits filed as activators. 1.1% of 380,000 active; further: potency means the concentration at half of the fitted maximal effect; nearly all actives have a fitted effect of over 80% in size
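MCF7-BRCA1-FFLuc cells, 2000/well in phenol-red-free MEM, attached 2 h then treated 48 h at 37 C. Luciferase luminescence read 15 min after reagent; normalized to genistein maximum activation (10microM) and DMSO, concentration-response fitted.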
Nrf2 activator = activates Nrf2 signaling. AREc32 ARE-luciferase reporter (MCF7-derived line), luminescence, 24 h. Potency, µM (titrated, usually from 46.1 µM), for the others: top-dose activation, most hits filed as activators. 0.31% of 410,000 active. AID 624171; further: potency means the concentration at half of the fitted maximal effect; % of control where 0% means no effect; nearly all actives have a fitted effect of over 65% in size
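Cells of the AREc32 ARE-luciferase line are plated in OPTI-MEM containing 5% FBS and left overnight at 37 deg C. Compounds are pinned in, incubation continues 24 hr, and firefly luciferase signal is then measured.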
Integrin act MD = activates integrin-mediated alleviation for muscular dystrophy | alpha7betagal myoblasts, beta-gal FDG fluorescence, 48 h | Potency, µM (doses to about 38.3 µM), inactives show at the top dose activation, actives largely listed as activators | 0.064% of 350,000 active;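 further: potency means the concentration at half of the fitted maximal effect; 100% = response of the positive control SU9516; nearly all actives have a fitted effect of over 60% in size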
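Alpha7betagal+/- myoblasts (passage 13) were plated 16-24 hr, then exposed to compounds (1:260 dilution of DMSO stock) for 48 hours at 37C. After MPER lysis, β-galactosidase reporter activity was read as FDG fluorescence (ex 480/em 540) after 30 minutes.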
IL2 activator = activators of IL-2; activation, % (series mostly up to about 46 µM); 0.065% of 360,000 active; IL-2 activation reporter assay, cell-based qHTS; stimulated with anti-CD3/CD4/CD28 beads; in transgenic mouse T cells; in the data active means activation above about 50%; inconclusive means mostly about 30% to 49%; further: 0% is about no effect
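Unstimulated transgenic mouse T cells, 750 per well, received compound and, after 60 minutes, anti-CD3/anti-CD4 bead plus anti-CD28 stimulation. EGFP and DsRed were quantified after 18 hours.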
BCR signal inh = inhibitors of chronic active B-cell receptor signaling | 0.05% of 340,000 active | Potency, µM (top dose mostly 46.1 µM), for the others: at the top dose activity change, negative = inhibition, most hits filed as inhibitors | ABC-DLBCL IkBa-CBG/CBR reporter, luminescence ratio, 4 h; active means well fitted inhibition curve with a large enough effect in the signal ratio, with a control signal flat, not every such curve was filed as active; inconclusive means small, poorly fitted or top-dose-only effect, or effect the other way, or a change in a side signal; the % refers to the signal ratio;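 further: potency means the concentration at half of the fitted maximal effect; plate controls were basal doxycycline-induced cells for no effect and cells given 10 µM MG132 for full effect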
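Cell line TMD8 (human ABC DLBCL), stably expressing tet-inducible CBG68-IkBa fusion and CBR; IMDM/0.5% FBS; cpd up to 46 uM; dox induction, 4 h, 37C/5% CO2; dual luminescence; green/red ratio; MG132 control.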
* marks the source's active call; other numbers are inactive results; ? = inconclusive; nt = no result given; [ ] = remark or other dose. In the library only some 1.4% were active in any assay of this set; here they are far more common. Unless noted, the call rests on the fitted dose curve; in most records, active means well fitted curve in the direction sought with a large enough effect; inconclusive means small, poorly fitted or top-dose-only effect, or another doubt; inactive means no such curve, though single readings can be large; an effect the other way counts as inactive or inconclusive.

SMILES	N370S GC mod	BRCA1 expr up	Nrf2 activator	Integrin act MD	IL2 activator	BCR signal inh
CCOC(=O)c1ccc(NC(=O)c2nc(S(=O)(=O)Cc3ccccc3)ncc2Cl)cc1	-2%	-48%	3.2µM*	-76%	-3	?
CN(C)C(=O)Nc1ccc(Oc2ccc(Cl)cc2)cc1	2%	nt	nt	nt	nt	nt
CC1=C(C(=O)Nc2ccc(F)cc2F)C2(CCCCCC2)OC1=O	nt	nt	0%	nt	nt	nt
Nc1nonc1N/N=C\c1ccccc1	-10%	22%	-1%	9%	-3	-20%
CCN(CC)c1ccc(C=N/C(C#N)=C(\N)C#N)cc1	-3%	2.5µM*	3%	-21%	0	5%
COC(=O)c1ccc(C(=O)NN)cc1	3%	-6%	5%	23%	1	?
Fc1ccccc1NC(=S)NCCc1cccc(Cl)c1	-8%	7.9µM*	0%	-49%	-1	?
O=c1[nH]cnc2c1ncn2[C@H]1C[C@H](O)[C@@H](CO)O1	nt	31%	nt	nt	nt	nt
Cc1ccc(O)c(NC(=S)NC(=O)CC(C)C)c1	-1%	13µM*	8%	0%	4	1%
C[C@@H](NC(=O)c1coc(=O)c(Br)c1)c1ccccc1	1%	-78%	11µM*	-38%	0	?
Clc1cccc(CNc2ccn3nc(-c4cccs4)cc3n2)c1	nt	8.9µM*	1%[9.22 µM]	nt	0	nt
COc1cccc(N=Nc2ccc(O)c3ncccc23)c1	-3%	-68%	11µM*	0%	-4	?
O=c1oc2ccccc2c2c1C1O[C@](c3ccsc3)(Cc3c1ccc1ccccc31)O2	-3%[12.8 µM]	nt	nt	nt	nt	-11%[9.22 µM]
COc1cc(C2Nc3ccccc3C(=O)N2c2ccc(Cl)cc2)c(Cl)cc1OCC(=O)O (centres undefined)	11%	2.8µM*	6%	26%	-1	?
Cc1ccc(Nc2cc(C)nc(NCc3ccccc3)n2)cc1	4%	-71%	-2%	-75%	-6	?
CC(=O)c1ccc([N+](C)(C)C)cc1	nt	2%	nt	nt	nt	nt
CSc1nsc(SC)c1NC(=O)Nc1ccccn1	?	-65%	10µM*	-6%[7.66 µM]	-3	-2%
COC(=O)Nc1ccc(OCc2ccccc2)cc1	8%	13µM*	4%	12%	2	?
CCN(CC)c1ccc(NC(=O)/C=C\c2ccccc2Cl)cc1	-3%	3.2µM*	2%	-1%	-4	-8%
O/N=C1/CC/C(=N\O)c2nn(-c3ccccc3)nc21	1%	18%	11%	-16%	1	5.8µM*
CCNc1ccc(/C=C/c2ccnc3ccccc23)cc1	nt	44%	nt	nt	nt	nt
Cc1ccc2nc(-c3ccc(SCC(=O)N4CCc5ccccc54)nc3)[nH]c2c1	3.2µM*	2%	8%	-18%	0	?
O=C(Nc1cccc([N+](=O)[O-])c1)C(=O)N1CCCCC1	-2%	4.5µM*	16%	7%	1	1%
CC(C)Cc1ccc(/C=C/C(=O)N2CCCCC2)cc1	14%	13µM*	4%	1%	0	?
CCn1c(=O)c([N+](=O)[O-])c(NCc2ccco2)c2ccccc21	10%	-40%	8.9µM*	-19%	0	?
NS(=O)(=O)c1ccc(O)c(NC(=O)c2ccc([N+](=O)[O-])o2)c1	-10%	-25%	10µM*	-16%	-2	-11%
COC(=O)C1=CN(c2ccc3c(c2)OCO3)C(N)=C(C#N)C1c1cccc(F)c1 (centres undefined)	nt	nt	nt	nt	0	nt
Cc1cc2cc(OCc3ccccc3)ccc2n1C	-6%	?	7%	1%	-3	?
O=c1c2c(-c3ccccc3)csc2ncn1/N=C/c1cn(-c2ccccc2)nc1-c1cccs1	nt	3%	nt	nt	nt	nt
Cc1ccc(Nc2nc3nonc3[nH]c2=O)cc1	-4%	11µM*	2%	5%	-1	-15%
